# Laboratory results: PubChem BioAssay (NCI)
# About 83,000 compounds went through this panel and 20% of them were active in at least one assay; those are over-represented in the sample as a whole.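 Interpretation: 100, growth as untreated; towards 0, rising growth inhibition; 0, no net growth; 0 to -100, cell death. Compounds scoring below 10 were considered active.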 Values without a mark were called inactive. The source made the active and inactive calls.
# How the values were obtained:
# Assay in all cases: NCI-60 one-dose screen, 48 h (100 = growth as untreated, 0 = no growth, -100 = all killed)
# SR leukemia = conditions: 10 µM unless noted
# RPMI-8226 leukemia = conditions: 10 µM unless noted
# OVCAR-8 ovarian = conditions: 10 µM unless noted
# OVCAR-5 ovarian = conditions: 10 µM unless noted
# OVCAR-4 ovarian = conditions: 10 µM unless noted
# SK-OV-3 ovarian = conditions: 10 µM unless noted
# IGROV1 ovarian = conditions: 10 µM unless noted
# OVCAR-3 ovarian = conditions: 10 µM unless noted
# HS 578T breast = conditions: 10 µM
# NCI/ADR-RES ovarian = conditions: 10 µM unless noted
# T-47D breast = conditions: 10 µM unless noted
# BT-549 breast = conditions: 10 µM unless noted
# MDA-MB-435 melanoma = conditions: 10 µM unless noted
# SW-620 colon = conditions: 10 µM unless noted
# MCF7 breast = conditions: 10 µM unless noted
# HCT-116 colon = conditions: 10 µM unless noted
# HCC-2998 colon = conditions: 10 µM unless noted
# KM12 colon = conditions: 10 µM unless noted
SMILES,growth (SR leukemia),growth (RPMI-8226 leukemia),growth (OVCAR-8 ovarian),growth (OVCAR-5 ovarian),growth (OVCAR-4 ovarian),growth (SK-OV-3 ovarian),growth (IGROV1 ovarian),growth (OVCAR-3 ovarian),growth (HS 578T breast),growth (NCI/ADR-RES ovarian),growth (T-47D breast),growth (BT-549 breast),growth (MDA-MB-435 melanoma),growth (SW-620 colon),growth (MCF7 breast),growth (HCT-116 colon),growth (HCC-2998 colon),growth (KM12 colon)
COC(=O)/C=C/c1cc(OC(C)=O)c2c(c1)[C@@H](C(=O)OC)[C@H](c1ccc(OC(C)=O)c(OC(C)=O)c1)O2,10.8%,3.3% (active),11%,20.6%,30.4%,36.4%,12.2%,-21.9% (active),7.01% (active),-5.91% (active),74.7%,13.5%,-64.8% (active),15.7%,15.6%,6.38% (active),22.2%,5.97% (active)
COc1cc2cc(C(=O)Nc3ccccc3)c(N)nc2cc1OC,-35.8% (active),-21.2% (active),-44.8% (active),73%,22.3%,23%,-11.7% (active),27.8%,36.2%,-29.1% (active),-28% (active),69.9%,-84.2% (active),-68% (active),-88.4% (active),-80.2% (active),-83.4% (active),-52% (active)
Cc1ccc(NC(=O)Cn2nncc2CN2C(=O)CSC2=O)cc1C,124%,106%,102%,112%,104%,89.7%,111%,102%,99.2%,96.1%,98.7%,98.8%,100%,99.3%,92%,102%,92.5%,105%
COc1ccc(/C(=C\c2ccc3c(c2)OCO3)C(=O)Nc2nc3ccccc3s2)cc1,81.7%,94.5%,102%,93.6%,101%,97.8%,103%,98.5%,110%,100%,86.1%,103%,99.1%,108%,107%,85.4%,109%,101%
CC1=C(O)C(=O)C(c2c(C)cc(C)c(Br)c2C)=C(O)C1=O,48.9%,36.7%,68.4%,70.1%,45.6%,88.3%,46.3%,54.2%,76.4%,73.4%,83.3%,73.1%,73.2%,85.5%,56.5%,54.4%,63%,67.7%
O=C1C(Cl)=C(N/N=c2/[nH][nH]/c(=N/NC3=C(Cl)C(=O)c4ccccc4C3=O)c3ccccc23)C(=O)c2ccccc21,19.7%,33.8%,78.1%,119%,78.5%,73.6%,59.6%,66.2%,37.4%,66.1%,15.3%,83.1%,102%,60.6%,54%,61.8%,93.9%,18.5%
CNCc1cccc2c1OCCOCCOCCC(C)S(=O)(=O)c1ccc(cc1)-c1cnc(N)c(n1)C(=O)N2 (configuration not stated),-19.2% (active),54.8%,2.48% (active),115%,75.5%,23.2%,28.2%,25.7%,0.126% (active),91.6%,32.8%,43.9%,42.8%,27.6%,37.9%,-2.15% (active),79%,47.5%
COc1cc(NC(C)CCCN)c2ncccc2c1Oc1ccc(Cl)cc1 (configuration not stated),53.2%,63%,84.8%,84.6%,56.3%,98.6%,64.6%,60%,70%,77.3%,76.8%,86.2%,90.7%,73.5%,71.3%,58.3%,49.8%,69.2%
COc1cc(/C=C/C(=O)c2c(C)nc3ccccc3c2C)ccc1OCCCOc1cc2c(cc1OC)C(=O)N1CCC[C@H]1C=N2,-34.3% (active),-22.6% (active),12.3%,-23.1% (active),-10.9% (active),-9.97% (active),-61.7% (active),-86.9% (active),-2.33% (active),13.9%,-38.8% (active),-94.2% (active),-60.8% (active),-67.6% (active),-51.3% (active),-35.8% (active),-69.3% (active),-54.2% (active)
CCCCn1c(C)nc2cc(Nc3nc(Cl)nc4nc[nH]c34)ccc21,66.7%,65.4%,84.2%,80.6%,78.9%,80%,70.7%,91.6%,52.7%,94%,39.3%,72.3%,90.1%,90.4%,75.4%,83.6%,102%,97.3%
Cc1cc(C)c(C#N)c(SCC(=O)c2sc3c(C#N)c(C)cc(C)[n+]3c2[O-])n1,5.47% (active),43.1%,20.4%,41.6%,66.9%,14.7%,9.29% (active),-15.9% (active),21.8%,12%,38.1%,30.4%,-59.2% (active),20.3%,13.4%,16.8%,15.8%,16.4%
Fc1ccc2c(CN3CCO[C@H](COc4cccc(Cl)c4)C3)c[nH]c2c1,37.3%,12.5%,33.3%,85.8%,71.2%,85.7%,63%,36.7%,64.8%,47.3%,37.5%,57.7%,50%,59.7%,20.3%,28.8%,96.9%,38.9%
Cc1ccc(S(=O)(=O)NC(CCC(=O)Nc2ccc(Cl)cc2)C(=O)Nc2ccc(Cl)cc2)cc1 (configuration not stated),-18.2% (active),13.5%,39.2%,67.8%,26.3%,26.2%,34.6%,7.96% (active),29.8%,39.6%,16.5%,27.3%,38.4%,31.1%,30%,23.8%,23.5%,12.8%
COc1ccc(C2=CC(c3ccc(OC)cc3Br)N3C=CSC3=N2)cc1 (configuration not stated),-22.1% (active),-9.05% (active),73.7%,84.6%,79.7%,98.2%,37.8%,37.5%,87.7%,86.5%,54.6%,30.7%,4.2% (active),27.3%,10.5%,-100% (active),59.7%,24.1%
COc1cccc(Cn2c(-c3nonc3NC(C)=O)nc3ccccc32)c1,16.3%,28.4%,50.9%,39.2%,79.9%,16.9%,56.8%,69.5%,23.6%,30.3%,42.3%,41.6%,-35% (active),28.7%,47.4%,42.7%,49.3%,30.4%
NNC(=O)Cc1ccccc1,88.9%,88.4%,87.6%,77.1%,97.4%,78.4%,97.5%,96%,95.7%,72.2%,85%,108%,83.7%,86.2%,91.5%,90.6%,–,80.1%
CC1=NOCC(=O)N1,97.5%,99.9%,107%,95.3%,95.4%,103%,104%,108%,117%,110%,99.1%,104%,100%,103%,98.6%,98.5%,–,107%
Cc1ccc(-c2nc3ccccc3c(=O)n2/N=C/c2cccc3ccccc23)cc1,49.8%,73.6%,84.2%,102%,76.2%,76.4%,50.1%,71.6%,100%,78.6%,42.6%,80.1%,69.2%,93.9%,–,71.5%,80.5%,69.1%
N=C(N)c1ccc(-c2ccc(-c3cc(Cl)cc(Cl)c3)o2)nc1,-27.4% (active),-45.2% (active),-49.4% (active),-62.3% (active),-57.7% (active),-86.5% (active),-41.3% (active),-95.2% (active),83.4%,-29.8% (active),-66.1% (active),91.2%,-78.1% (active),-82.7% (active),–,-74% (active),-41.9% (active),–
